Source: PubChem BioAssay (National Center for Advancing Translational Sciences (NCATS))
D3 ag: activates the human D3 dopamine receptor. D3R DiscoveRx beta-arrestin cells, luminescence, 90 min. max activation, %. 410,000 tested, 0.58% active. AID 652048; in the data active = max activation above about 30%; also: 0% is about no effect
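Cells at 1500/well, incubated overnight, then treated with pinned compounds (dopamine as control) for 90 min at 37 degrees C. DiscoveRx reagent added for 30 - 60 minutes at room temperature; luminescence read.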
D1 antag: blocks dopamine activation of the human D1 receptor; P21728; HEK293 TREx D1 cells, calcium flux, dopamine EC80; active compounds read low; activity change, negative = inhibition, % at 10 µM; 360,000 tested, 3.2% active; AID 504652; in the data active = activity change below about -30%; also: % is scaled to controls: 0 for no effect and ±100 for the full control effect
Target sequence (P21728 whole entry, looked up): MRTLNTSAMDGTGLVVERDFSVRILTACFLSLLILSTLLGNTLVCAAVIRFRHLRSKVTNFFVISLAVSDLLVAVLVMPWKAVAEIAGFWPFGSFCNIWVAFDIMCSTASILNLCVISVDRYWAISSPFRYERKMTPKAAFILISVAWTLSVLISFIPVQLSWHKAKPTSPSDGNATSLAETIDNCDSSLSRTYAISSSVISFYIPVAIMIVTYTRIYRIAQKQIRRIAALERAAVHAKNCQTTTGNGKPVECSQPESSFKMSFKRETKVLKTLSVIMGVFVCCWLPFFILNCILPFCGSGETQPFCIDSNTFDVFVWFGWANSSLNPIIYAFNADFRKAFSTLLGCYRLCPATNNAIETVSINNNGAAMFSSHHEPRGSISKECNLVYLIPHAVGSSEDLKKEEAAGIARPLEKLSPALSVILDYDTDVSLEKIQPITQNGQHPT
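After overnight tetracycline induction at 30 C, force-coupled D1 HEK293 cells took up a no-wash calcium dye at room temperature. Compounds were added and monitored 180 s, and the response to EC80 dopamine was then recorded.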
BCR signal inh: chronic active BCR signaling inhibition. ABC-DLBCL IkBa-CBG/CBR reporter, luminescence ratio, 4 h. 340,000 tested, 0.05% active. Potency, µM (titrated, usually from 46.1 µM), without a hit: at the top dose activity change, negative = inhibition, actives largely listed as inhibitors. AID 493014; active = well fitted inhibition curve with a large enough effect in the signal ratio, with a control signal flat, not every such curve was filed as active; inconclusive = small, poorly fitted or top-dose-only effect, or effect the other way, or a change in a side signal; the % refers to the signal ratio;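 also: potency is read from the fitted curve at half-maximal effect; plate controls were basal doxycycline-induced cells for no effect and cells given 10 µM MG132 for full effect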
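Cell line TMD8 (human ABC DLBCL), stably expressing tet-inducible CBG68-IkBa fusion and CBR; IMDM/0.5% FBS; cpd up to 46 uM; dox induction, 4 h, 37C/5% CO2; dual luminescence; green/red ratio; MG132 control.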
D1 potentiator: enhances dopamine response at the human D1 receptor; HEK293 TREx D1 cells, calcium flux, dopamine EC20 potentiation; potentiation, % at 10 µM; AID 504651; 360,000 tested, 0.036% active; P21728; in the data active = potentiation above about 30%; also: 0% is about no effect
DRD3 antagonist: blocks the human D3 dopamine receptor; D3R cells, DiscoveRx beta-arrestin luminescence, antagonist mode; active compounds read low; max response, negative = inhibition, %; 360,000 tested, 2.5% active; AID 652054; in the data active = max response below about -50%; inconclusive = no clear call, values can overlap the other calls; also: % is scaled to controls: 0 for no effect and ±100 for the full control effect
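Cells plated overnight at 1500 cells/well, then exposed to library compounds with dopamine controls for 90 minutes at 37 degrees C. DiscoveRx reagent added for 30–60 minutes at room temperature; luminescence read, quantitative HTS format.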
D1 ag: human D1 receptor agonism. P21728. HEK293 T-REx D1 cells, calcium flux, agonist mode. activation, % at 2 µM. 360,000 tested, 1% active; in the data active = activation above about 30%; also: 0% is about no effect
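Tetracycline-induced HEK293 TREx D1 cells, force-coupled to calcium signalling, were dye-loaded with a no-wash calcium kit. Compound was pin-added after a 10 s baseline. Fluorescence was read kinetically at 1 cycle/s for 180 s, with calcium rises flagged as agonism.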
The depositor's hits bear a star; ? = inconclusive; · = no result given; ! = not active in a repeat. This is a sample that favours compounds with a hit; in the whole collection about 6% have one here.

SMILES	D3 ag	D1 antag	BCR signal inh	D1 potentiator	DRD3 antagonist	D1 ag
Cc1cccc(NC(=S)N/C(=N/S(=O)(=O)c2ccccc2)c2ccccc2)c1	-3	5	-12%	-12	-61*!	2
CCN(CC)CCOc1ccc2nc(N(C)C)sc2c1	1	-4	9%	-1	-59*	7
CSc1nc(=O)n(-c2ccccc2)c(C)c1C(C)=O	34*	4	0%	-2	17	2
COC(=O)c1ccc(OC)c(CN2CCCN(Cc3cc(C)ccc3C)S2(=O)=O)c1	5	-6	-11%	-5	7	6
CCCCCn1c(=O)[nH]c2cc(C(=O)NCCCN3CCC(C)CC3)ccc2c1=O	-2	5	7%	-8	?	2
Cc1ccccc1CS(=O)(=O)c1nnc([C@H](Cc2ccccc2)NC(=O)OC(C)(C)C)o1	-31	-38*	?	-11	-53*	20
COc1ccc(N=Cc2sc(O)c3ccccc23)cc1	2	-82*	-8%	9	?	544*
COc1ccc(-c2nc(CSCC(=O)N3CCN(c4ccc(F)cc4)CC3)c(C)o2)cc1	11	-33*	·	1	·	4
O=C(Nc1ccc(Cl)c([N+](=O)[O-])c1)c1ccc(NCCCN2CCOCC2)c([N+](=O)[O-])c1	-8	14	4%	29	10	16
COc1ccc2sc(-c3ccc(N(C)C)cc3)c(C#Cc3cncn3C)c2c1	83*	·	0%	·	234	·
CN(C1CCCCC1)S(=O)(=O)c1ccc(C(=O)Nc2sc3c(c2C(N)=O)CC(C)(C)NC3(C)C)cc1	-1	0	-1%	7	?	28
COc1cc(N)c(Cl)cc1C(=O)N[C@H]1CCN(CCCOc2ccc(F)cc2)C[C@H]1OC	-93	-3	-19%	-2	-77*	12
Cc1ccc(NC(=O)C[n+]2ccn(C3=C([O-])c4ccccc4C3=O)c2)cc1	-8	-41*	-7%	-5	0	2
OC(CNc1ccccc1)COc1ccc(OCC(O)CNc2ccccc2)cc1 (stereo not given)	1	-40*	-1%	-7	-20	18
Cn1c(C=O)c(C#Cc2ccccc2)c2ccccc21	39*	·	?	0	66	5
CCOC(=O)c1c(C)[nH]c(C)c1S(=O)(=O)N1CCC(C(=O)N2CCN(c3cccc(C)c3)C(C)C2)CC1 (stereo not given)	-2	-12	?	1	·	3
CCOC(=O)c1cccc(NC(=O)CCc2c(C)nn(-c3ccc(N4CCCCC4)nn3)c2C)c1	-4	2	·	-3	·	0
Cc1cccc(Nc2c3c(nc4ccccc24)CCC3)c1	-14	-12	1%	-15	-27	11
CC1CCc2c(sc3nc(-c4cc5ccccc5oc4=O)nc(Cl)c23)C1 (stereo not given)	8	-3	·	0	·	29
COc1cc(OC)cc(-c2nc3ccccc3c(=O)n2OC(=O)c2ccccc2C)c1	34*	0	?	0	81	2
COc1ccc(Nc2nc(N3CCCCC3)c3ccccc3n2)cc1	3	-49*	7%	-16	?	8
Cc1nnc(N2CCCC(C(=O)NCc3ccccc3F)C2)c2nn(-c3ccccc3)c(C)c12 (stereo not given)	-1	47	-11%	-3	3	2
COc1cc(S(=O)(=O)n2c(C)nc3ccccc32)ccc1F	-6	-9	-5%	-6	-21	0
CCN1CCN(C(=O)c2ccccc2N(Cc2ccccc2)S(C)(=O)=O)CC1	-14	9	1%	-4	13	3
Cc1ccc(-n2ncc3c(=O)n(Cc4ccccc4C)cnc32)cc1C	1	1	·	-1	·	2
SMILES	D3 ag	D1 antag	BCR signal inh	D1 potentiator	DRD3 antagonist	D1 ag
Cc1oc(-c2ccccc2)nc1CNS(=O)(=O)c1ccc(Cl)cc1	9	-1	·	0	·	-1
CC1CN(Cc2c(O)ccc3c2oc(=O)c2ccccc23)CC(C)O1 (stereo not given)	-30	-8	-9%	6	-66*	2
O=C(Nc1nnc(S(=O)(=O)N2CCCCCC2)s1)c1ccccc1Cl	0	-41*!	24%	-7	14	8
Cc1ccc(S(=O)(=O)c2nc(-c3ccccc3)oc2NCCN2CCOCC2)cc1	-13	5	?	-4	-73*	1
O=C(NCCc1ccccc1)c1ccc2c(c1)N(Cc1ccc(Cl)cc1)C(=O)CS2	-7	-18	·	0	·	16
COc1cccc(NC(=O)Nc2ccc(Br)cn2)c1	49*	-14	-20%	-7	0	0
Cc1cc(NC(=O)CN2CCN(c3ccccn3)CC2)ccc1Br	47*	-5	-7%	-5	-10	1
Cc1c(C(=O)OCC(=O)N2C(C)CCCC2C)oc2ccccc12 (stereo not given)	4	8	0%	-5	-11	2
Cc1ccc(NC(=O)COCc2cc(-c3cccs3)on2)cc1Cl	-15	5	·	1	·	4
COc1ccc(C(=O)NCCC(=O)NCc2cc(=O)n(C)c(=O)n2C)cc1	2	-51*	2%	-4	6	1
CCc1ccccc1CC1CN(Cc2ccccc2)Cc2ccccc2N1c1ccc(OC)cc1 (stereo not given)	2	·	·	·	11	·
Cc1ccc(S(=O)(=O)N2CCCC2C(=O)Nc2nc3c(s2)CCCC3)cc1 (stereo not given)	-2	-18	-7%	-6	5	1
O=C(NCCc1ccc(F)cc1)c1ccc(Cl)c(S(=O)(=O)N2CCOCC2)c1	6	-33*	0%	-9	10	10
CCCCCCCn1c(=O)c(C(=O)OC)c(N)c2ccccc21	26	-16	0%	-9	14	42*
Cc1ccc(C(=O)NCC(=O)OCc2cc(=O)n3nc(C4CCCCC4)sc3n2)cc1	2	-45*	·	-4	·	0
Cc1ccc(C)n1CCN1CCN(C(=O)c2ccco2)CC1	5	-20	0%	1	-11	3
COc1ccc(OCC(O)CN2CCc3ccccc3C2)cc1 (stereo not given)	-16	18	0%	3	-107*	4
Cc1ccc(C)c(Cn2c(-c3cccs3)nc3ccccc32)c1	1	-13	·	0	·	10
